PubChem BioAssay (EPA / NIEHS)
Active and inactive are the calls of the source. Rule for the calls: active = hit-call score of the fitted dose curve at least 0.9, where 1 is the maximum; inactive = score below 0.9.

What follows are compounds tested on urokinase plasminogen activator (uPA), PLAU (gene 5328) (assay: BSK_BE3C_uPA: BioMAP Diversity Plus: BE3C Assay for urokinase plasminogen activator (uPA) Biomarker Activity (AID 2283038)). Settings: primary human bronchial epithelial cells; actives raise or lower the signal.
Procedure: BSK_BE3C is a cell-based, multiplexed-readout assay that uses bronchial epithelial cell, a human lung primary cell, with measurements taken at 24 hours after chemical dosing in a 96-well plate.BSK_BE3CA is an assay component measured in the BSK_BE3C assay. It measures uPA antibody related to regulation of gene expression using ELISA technology.Data from the assay component BSK_BE3CA was analyzed into 1 assay endpoint. This assay endpoint, BSK_BE3CA, was analyzed with bidirectional fitting relative to DMSO as the negative control and baseline of activity. Using a type of binding reporter, gain or loss-of-signal activity can be used to understand changes in the signaling as they relate to the gene PLAU. Furthermore, this assay endpoint can be referred to as a primary readout, because this assay has produced multiple assay endpoints where this one serves a signaling function. To generalize the intended target to other relatable targets, this assay endpoint is annotated to the protease intended target family, where the subfamily is serine protease.
The levels of cell surface (or secreted, indicated by the prefix "s") biomarker endpoints were measured by ELISA. Overt cytotoxicity to cells in confluent adherent cultures (all systems other than the BT system) was assessed by measuring total protein levels using sulforhodamine B (SRB) staining in parallel cultures at the time of biomarker measurements, indicated as SRB endpoints. For proliferation assays for adherent cell types, individual cell types are cultured at sub-confluence and relative cell numbers quantified by SRB staining at time points optimized for each system (48 h: 3C and CASM3C systems; 72 h: BT and HDF3CGF systems; 96 h: SAg system). SRB was performed by staining cells with 0.1% SRB after fixation with 10% TCA and reading wells at 560 nm.Viability and proliferation of PBMC (T cells) was quantified by Alamar Blue reduction for the SAg and BT systems. For PBMC viability (referred to as PBMC Cytotoxicity within the assay endpoint names), cells were plated (75,000/well in a 96-well plate) and then chemical samples added for 1 h before addition of activators, SEB and TSST-1 (20 ng/mL final concentration each). Cells were incubated for 90 h. Then, Alamar Blue (20 uL/well) (Invitrogen, Cat DAL1100) was added for 6 h, and the plates were read with a fluorescence microplate reader at 546/580 nm (excitation/emission). For PBMC proliferation, cells were plated and activated as above but incubated for only 16 h prior to addition of Alamar Blue. Plates were read after 6 h.
With `O=C(O)c1c(Cl)ccc2cc(Cl)cnc12` the outcome was “inactive”.
In the case of `COCC(=O)N(c1c(C)cccc1C)C(C)C(=O)OC` (stereo not given), the outcome was “inactive”.
For `CC(C)Oc1cccc(NC(=O)c2ccccc2C(F)(F)F)c1`, the outcome was “inactive”.
With `CS(=O)(=O)c1ccc(C(=O)C2C(=O)CCCC2=O)c([N+](=O)[O-])c1` the outcome was “inactive”.
For `COCc1cnc(C2=NC(C)(C(C)C)C(=O)N2)c(C(=O)O)c1` (stereo not given), the outcome was “inactive”.
In the case of `CC1(C)CON(Cc2ccccc2Cl)C1=O`, the outcome was “inactive”.
For `Clc1nc(Cl)nc(Nc2ccccc2Cl)n1`, the outcome was “inactive”.
In the case of `COP(=O)(OC)O/C(C)=C/C(=O)N(C)C`, the outcome was “inactive”.
With `N#Cc1c[nH]cc1-c1cccc2c1OC(F)(F)O2` the outcome was “inactive”.
For `CNC(=O)N(C)c1nnc(C(C)(C)C)s1`, the outcome was “inactive”.
For `COP(=S)(OC)SCn1nnc2ccccc2c1=O`, the outcome was “inactive”.
`CCCN(CC)CC1COC2(CCC(C(C)(C)C)CC2)O1` (stereo not given) was tested, and the outcome was “inactive”.
For `CC(C)(C)C(=O)C(Oc1ccc(Cl)cc1)n1cncn1` (stereo not given), the outcome was “inactive”.
In the case of `CCOc1nc(C(Cl)(Cl)Cl)ns1`, the outcome was “inactive”.
With `Cc1cnc(C2=NC(C)(C(C)C)C(=O)N2)c(C(=O)O)c1` (stereo not given) the outcome was “inactive”.
With `CCCC(=NOCC)C1=C(O)CC(CC(C)SCC)CC1=O` (stereo not given) the outcome was “inactive”.
For `CS(=O)(=O)c1cc(C(F)(F)F)ccc1C(=O)c1cnoc1C1CC1`, the outcome was “inactive”.
For `CCOc1cc(C(C)(C)C)ccc1C1COC(c2c(F)cccc2F)=N1` (stereo not given), the AC50 was 20 µM (active).
In the case of `COc1ccc(-c2ccccc2)cc1NNC(=O)OC(C)C`, the outcome was “inactive”.
In the case of `COc1cc(OC)nc(NC(=O)NS(=O)(=O)c2ncccc2OCC(F)(F)F)n1`, the outcome was “inactive”.
In the case of `Clc1cccc(C(Cl)(Cl)Cl)n1`, the outcome was “inactive”.
For `O=C1C2CC=CCC2C(=O)N1SC(Cl)(Cl)Cl` (stereo not given), the AC50 was 11.5 µM (active).
`CCOP(=S)(OCC)Oc1nc(Cl)n(C(C)C)n1` was tested, and the outcome was “inactive”.
`CCOP(=O)(OCC)Oc1nc(Cl)c(Cl)cc1Cl` was tested, and the outcome was “inactive”.
In the case of `O=C(Nc1ccccc1-c1ccc(Cl)cc1)c1cccnc1Cl`, the outcome was “inactive”.
For `C=CCOC(=O)C(C)(C)OC(=O)c1cc(-n2c(=O)cc(C(F)(F)F)n(C)c2=O)ccc1Cl`, the outcome was “inactive”.
With `CO/N=C(/C1=NOCCO1)c1ccccc1Oc1ncnc(Oc2ccccc2Cl)c1F` the outcome was “inactive”.
For `O=c1n(Cl)c(=O)n(Cl)c(=O)n1Cl`, the outcome was “inactive”.
For `COC(=O)NS(=O)(=O)c1ccc(N)cc1`, the outcome was “inactive”.
With `CCOc1nc(F)cc2nc(S(=O)(=O)Nc3c(Cl)cccc3Cl)nn12` the outcome was “inactive”.
With `OC(c1ccc(Cl)cc1)(c1ccc(Cl)cc1)C(Cl)(Cl)Cl` the outcome was “inactive”.
With `CC1(C)C(C(=O)OC(C#N)c2cccc(Oc3ccccc3)c2)C1(C)C` (stereo not given) the outcome was “inactive”.
For `COc1cc(Cl)c(OC)cc1Cl`, the outcome was “inactive”.
With `CC(C)Nc1nc(Cl)nc(NC(C)C)n1` the outcome was “inactive”.
In the case of `CCCCC(O)(Cn1cncn1)c1ccc(Cl)cc1Cl` (stereo not given), the outcome was “inactive”.
`CCC(C)n1c(=O)[nH]c(C)c(Br)c1=O` (stereo not given) was tested, and the outcome was “inactive”.
For `N#CN=C1SCCN1Cc1ccc(Cl)nc1`, the outcome was “inactive”.
`Cc1ccc(N=CN(C)C=Nc2ccc(C)cc2C)c(C)c1` was tested, and the AC50 was 35.4 µM (active).
In the case of `CCCCC(C#N)(Cn1cncn1)c1ccc(Cl)cc1` (stereo not given), the outcome was “inactive”.
`CC(C)N1C(=O)c2ccccc2NS1(=O)=O` was tested, and the outcome was “inactive”.
